# Source: PubChem
# Shown are actives, neighbours in structure and some others; about 3.5% of the full set was active somewhere.
# LEDGF integ inh: blockers of LEDGF/p75-dependent integrase strand transfer – biochemical, TR-FRET, high throughput, primary screen. hit rate 0.64% among 370,000. HIV-1 integrase (with human LEDGF/p75). inhibition, % at 3.7 µM. TR-FRET IN-LEDGF/p75 DNA integration, Eu/Cy5. AID 743269, 2014;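 active = inhibition above the screen-wide mean plus 3 SD, cut at about 13% in these data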;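 also: signal is the Cy5 over europium emission ratio at 671 and 618 nm; 0% = plate median of compound wells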
# DNMT1 inh: human DNMT1 methyltransferase inhibitors, primary screen, biochemical, molecular beacon, fluorescence, HinP1I cleavage, uHTS; DNA (cytosine-5)-methyltransferase 1 (Homo sapiens), P26358; inhibition (reported as % activation of signal), % at 10 µM; hit rate 0.83% among 360,000; AID 588458, 2011; in the data active = inhibition above about 50%
# MBD2 DNA inh: inhibitors of MBD2 binding to methylated DNA, primary screen, biochemical, TR-FRET, DNA-binding domain, human; hit rate 0.31% among 370,000; MBD2 binding to methylated oligonucleotide; inhibition, % at 4.4 µM; in the data active = inhibition above about 13%
# Target sequence (Q9UBB5 whole entry, looked up, the tested form may be a part): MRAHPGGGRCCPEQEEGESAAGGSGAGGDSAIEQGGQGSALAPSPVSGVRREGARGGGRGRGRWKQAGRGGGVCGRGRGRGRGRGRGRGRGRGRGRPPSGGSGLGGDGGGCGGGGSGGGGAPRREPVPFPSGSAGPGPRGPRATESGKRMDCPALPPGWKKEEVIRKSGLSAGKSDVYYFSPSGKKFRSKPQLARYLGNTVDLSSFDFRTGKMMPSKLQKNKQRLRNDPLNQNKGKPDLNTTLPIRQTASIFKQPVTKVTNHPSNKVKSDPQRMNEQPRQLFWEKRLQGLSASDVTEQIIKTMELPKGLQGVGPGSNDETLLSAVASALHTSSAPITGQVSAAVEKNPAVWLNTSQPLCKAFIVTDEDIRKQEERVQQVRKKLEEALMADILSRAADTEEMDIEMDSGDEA
# PG9 Ab binder: binders of HIV-1 gp120 antibody PG9, primary screen, biochemical, TR-FRET; TR-FRET gp120-PG9 antibody binding; inhibition, % at 6.7 µM; hit rate 0.43% among 360,000; AID 624416, 2012; in the data active = inhibition above about 8.5%
# rCAG RNA binder: binders of r(CAG) RNA repeats, primary screen, biochemical, fluorescence; r(CAG) RNA repeat, TO-PRO-1 dye displacement fluorescence; inhibition, % at 3 µM; hit rate 1.3% among 370,000; AID 651821, 2012;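 active = inhibition above the plate cutoff, the mean of all test compounds on that plate plus 3 SD, cut at about 35% in these data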;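 also: 0% = DMSO alone and 100% = 100 µM mitoxantrone as full dye displacement; higher means more dye released from RNA so lower well fluorescence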
# UHRF1 MBD2 ctr: UHRF1 methylated DNA binding inhibitors, primary screen, counter-screen for MBD2 inhibitor project, biochemical, TR-FRET, human UHRF1, single concentration; E3 ubiquitin-protein ligase UHRF1 (Homo sapiens), Q96T88; UHRF1 binding to methylated oligo; inhibition, % at 4.4 µM; hit rate 0.75% among 370,000; AID 687016, 2013; in the data active = inhibition above about 21%;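 also: UHRF1 SRA domain binding a hemimethylated CpG hairpin DNA probe; 0% = median of test compound wells and 100% = reference inhibitor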
# rCAG bind conf: small molecules binding CAG repeat RNA – biochemical, fluorescence, confirmation | r(CAG) RNA repeat, TO-PRO-1 dye displacement fluorescence | hit rate 70% among 4,300 | inhibition, % at 3 µM | shares compounds with rCAG RNA binder | AID 652065, 2013;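 active = inhibition above a per-plate cutoff, the mean inhibition of sample wells plus 3 SD, cut at about 35% in these data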;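 also: loss of TO-PRO-1 fluorescence as compound displaces dye from 1x1 AA loop RNA; 0% = DMSO only wells and 100% = 100 µM mitoxantrone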
# DNA CAG counter: displacement of TO-PRO-1 from CAG DNA duplex, counter-screen for rCAG RNA repeat binder project, biochemical, fluorescence, TO-PRO-1 dye, d(CAG) DNA oligo; shares compounds with rCAG RNA binder; d(CAG) DNA oligo TO-PRO-1 dye displacement; inhibition, % at 3 µM; hit rate 94% among 4,300;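 active = inhibition above its plate's cutoff, the mean test-well inhibition plus 3 SD, cut at about 4.8% in these data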;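 also: 0% = DNA dye mix with DMSO and 100% = 100 µM mitoxantrone; hits displace the dye from DNA and so lower well fluorescence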
# IN multimer act: HIV-1 IN multimer formation enhancers, counter-screen for LEDGF/p75 integration inhibitor project, biochemical, TR-FRET; shares compounds with LEDGF integ inh; activation, % at 7.7 µM; hit rate 17% among 2,000; AID 1053131, 2014; TR-FRET HIV-1 integrase multimerization; in the data active = activation above about 8.9%
# TR-FRET interf: TR-FRET optical interference artefacts, confirmation, artefact control for LEDGF/p75-dependent integration inhibitor project, biochemical, HIV-1 IN multimerization | TR-FRET optical interference counterscreen | shares compounds with LEDGF integ inh | AID 1053135, 2014 | 2,000 tested, under 10 active | inhibition, % at 7.7 µM;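 active = inhibition above the mean over all tested compounds plus 3 SD, which no compound reached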;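 also: 0% = integrase with antibodies and DMSO and 100% = antibodies without integrase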
# LEDGF integ conf: inhibitors of HIV-1 IN-LEDGF/p75 DNA integration, confirmation, biochemical, TR-FRET; shares compounds with LEDGF integ inh; TR-FRET LEDGF/p75-dependent HIV-1 integration; inhibition, % at 3.7 µM; hit rate 36% among 2,000; AID 1053136, 2014; in the data active = inhibition above about 14%
# * = called active by the depositor; . = not tested or not shown.
SMILES,LEDGF integ inh,DNMT1 inh,MBD2 DNA inh,PG9 Ab binder,rCAG RNA binder,UHRF1 MBD2 ctr,rCAG bind conf,DNA CAG counter,IN multimer act,TR-FRET interf,LEDGF integ conf
CCOc1ccc(N(CC(=O)Nc2ccc3c(c2)OCCO3)S(=O)(=O)c2c(C)noc2C)cc1,7.6,0.9,-2.0,1.1,1.9,-1.2,.,.,.,.,.
CCOC1=CC2=C(C(=O)C(Cl)=CC2=O)[C@@H]2CN(S(=O)(=O)c3ccc(C)cc3)[C@@H](c3ccccc3)[C@H]12,18.6*,-58.0,0.9,8.0,72.5*,-3.1,56.6*,21.4*,6.6,-33.1,25.9*
O=C(COC(=O)Cc1ccc(Br)cc1)Nc1ccc(Cl)cn1,-1.5,-1.5,-5.1,1.1,1.2,-0.4,.,.,.,.,.
O=S(=O)(c1ccccc1)C1CC1(c1ccccc1)c1ccccc1 (configuration not stated),-2.5,-2.8,-1.6,-2.5,-0.6,-1.4,.,.,.,.,.
O=C(c1cccc(F)c1)N1CCN(S(=O)(=O)c2ccccc2)CC1,-1.1,2.2,-1.7,1.5,-0.3,0.2,.,.,.,.,.
CCCCNC(=O)c1ccc2nc(-c3ccco3)c(-c3ccco3)nc2c1,49.9*,81.1*,0.2,-0.3,62.3*,27.9*,19.8,5.8*,5.7,-28.5,33.3*
Cc1cc(NC(=O)CSc2nc(-c3cccs3)nc3ccccc23)no1,1.1,11.3,7.9,4.6,7.6,2.0,.,.,.,.,.
O=C(/C=C/c1ccccc1)Nc1scc(-c2ccccc2)c1C(=O)O,16.2*,1.9,3.1,0.4,55.2*,-4.2,32.6,6.0*,1.3,-6.4,11.6
Cc1cc(SCC(=O)c2ccc(O)c(O)c2)n2nc(C)c(-c3ccccc3)c2n1,17.1*,-4.2,-0.6,-0.1,50.4*,-3.3,67.2*,33.4*,-0.3,1.7,12.0
NS(=O)(=O)c1ccc(NC(=S)NC(=O)/C=C/c2ccco2)cc1,33.4*,27.7,-4.8,-3.3,39.6*,17.5,23.5,10.8*,12.7*,-45.2,37.9*
O=C(Nc1scc(-c2ccccc2)c1C(=O)O)c1ccc(F)cc1,13.8*,0.9,2.2,-2.1,35.7*,4.8,23.2,5.0*,-0.5,2.5,4.7
O=C1S/C(=C\C=C\c2ccco2)C(=O)N1c1ccc(O)cc1,30.5*,17.0,4.5,0.4,37.6*,9.6,17.8,9.9*,16.9*,-60.0,28.3*
Cc1cc(C(=O)O[C@H]2CCC[C@@]3(C(=O)N(Cc4ccccc4)c4ccccc43)[C@H]2NC(=O)CCc2ccccc2)no1,-1.9,.,-6.1,.,4.7,1.2,.,.,.,.,.
